Our source for the Inhibition values is ChEMBL document CHEMBL1157539, “Thousands of chemical starting points for antimalarial lead identification” (Nature, 2010).

Molecules are shown by their SMILES.

What all share (format): functional
For test [1], the system named is Plasmodium falciparum. As to the kind of experiment: GSK_TCMDC: Inhibition of Plasmodium falciparum 3D7 in whole red blood cells, using parasite LDH activity as an index of growth. Test compounds present at 2uM.
Test [2] concerns Plasmodium falciparum. Put plainly: GSK_TCMDC: Inhibition of Plasmodium falciparum Dd2 in whole red blood cells, using parasite LDH activity as an index of growth. Test compounds present at 2uM.
The next test deals with HepG2. As to the kind of experiment: GSK_TCMDC: Percent inhibition of human HepG2 cell line. Test compounds present at 10uM.

Regarding `Br.N=C(N)Nc1nc(-c2cccc(NC(=O)C(F)(F)F)c2)cs1`, the Inhibition in the test on Plasmodium falciparum [1] was 94%; with Plasmodium falciparum [2] it was 24%; in the test on HepG2 it was 0%.
Regarding `O=C(/C=C/c1cccc(Br)c1)NCCCCCN1CCC(c2c[nH]c3ccccc23)CC1`, the Inhibition in the test with Plasmodium falciparum [1] turned out to be 100%; in the test with Plasmodium falciparum [2] it was 15%; in the test on HepG2, 38%.
`CCCCc1cc(NCc2ccncc2)nc(Nc2ccc(OC)cc2)n1`: the Inhibition with Plasmodium falciparum [1] came out at 93%; in the test on Plasmodium falciparum [2], 22%; in the test on HepG2, 11%.
The corresponding values for `COc1cccc(-c2[nH]c3ccccc3c2CN2CCC(c3c(C)cccc3C)CC2)c1` are 99%, 24% and 32%.
Taken in the same sequence, the figures for `CCN(CCCN1CCCCC1)c1nc(C)cc(Nc2ccc(Cl)cc2)n1` were 98%, 92% and 30%.
As to `CC(C)NCc1ccc(-c2ccc(CN3CCCC(c4ccccc4)C3)cc2)c(C(=O)NC2Cc3ccccc3C2)c1.O=C(O)C(F)(F)F` (stereo unspecified), the Inhibition in the test on Plasmodium falciparum [1] came out at 96%; in the test with Plasmodium falciparum [2], 64%; in the test on HepG2, 41%.
The corresponding values for `CCC[C@@H]([C@@H](CC1CCCCC1)C(=O)N[C@H](C(=O)Nc1nccs1)[C@H](C)O)N(O)C=O` are 99%, 75% and 0%.

The Inhibition is the relative decrease from the control value, in per cent. The low end stands for little suppression, the high end for strong suppression.
